In PubChem BioAssay:
Values joined by “and” are separate entries in the source; they are usually repeats but may differ in a detail not shown here. Equal entries are not always repeated. Active and inactive are the calls of the source.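 Rule for the calls, unless noted: active = thallium flux through the channel raised or lowered by more than 3 SD from vehicle-only wells, actives on both sides; inactive = the rest.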

Key:
[1] = stimulators of nuclear beta-catenin in C2C12, primary screen, imaging, WNT3A-conditioned medium, mouse C2C12, NPC library (AID 1117326; in the data active = nuclear beta-catenin stimulation mostly above about 4.2%, no sharp cut-off; inactive = mostly below about 10%); conditions: stronger effect = higher value
[2] = stimulators of insulin release from INS-1E, primary screen, cell-based, 5 mM glucose, NPC library (AID 1117329;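 active = compound raises insulin release from rat beta cells at 5 mM glucose, no numeric limit stated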); conditions: rat INS-1E insulin secretion, at 10 µM, stronger effect = higher value
[3] = growth inhibition of GSK3B-pretreated HCT116 cells – cell-based, CellTiter-Glo, 0.2 to 20 µM (AID 1117336;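 active = compounds lowering colon cancer cell viability after pretreatment blocking the GSK3B kinase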); conditions: HCT116 viability after GSK3B inhibitor, at 20 µM, stronger effect = higher value
[4] = inhibition of endothelial tube formation, primary screen, imaging, VEGF stimulated, CD31 staining, tube area, NPC library (AID 1117340;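 active = compound that reduces growth-factor-driven endothelial tube area in a mixed cell culture, no cutoff stated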); conditions: VEGF-stimulated ADSC/ECFC co-culture, at 10 µM, stronger effect = higher value
[5] = glucagon-like peptide 1 release enhancers, primary assay, NCI-H716 cell line, NPC library (AID 1117341;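 active = compound raises GLP1 secretion from the human gut endocrine cells, with no numeric limit stated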); conditions: NCI-H716 cells, at 10 µM, stronger effect = higher value
[6] = HCT116 colon cancer cell growth inhibition, primary screen, CellTiter-Glo luminescence, NPC library (AID 1117342;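 active = compounds that lower survival of HCT116 colon cancer cells in the luminescence readout, no numeric limit stated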); conditions: at 20 µM (top of the series)
[7] = CellTiter-Glo luminescent readout of SW480 viability loss, NPC library primary (AID 1117343;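 active = compounds that lower viability of the colon cancer cells in the luminescence readout, with no numeric limit stated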); conditions: CellTiter-Glo luminescence; at 20 µM (top of the series)
[8] = decreased DLD-1 cellular survival, CellTiter-Glo luminescent readout, NPC compound collection, primary HTS (AID 1117346;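 active = compounds that lower survival of DLD-1 colon cancer cells in the luminescence readout, no cutoff given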); conditions: DLD-1 viability, CellTiter-Glo luminescence; at 20 µM (top of the series)
[9] = molecular target: 6-phosphogluconate dehydrogenase, decarboxylating (Homo sapiens) (UniProt P52209); experiment: 6PGD enzyme inhibitors, primary screen, biochemical, human, recombinant enzyme, NADPH absorbance (AID 1159550;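 active = at least 20% inhibition of 6-phosphogluconate dehydrogenase activity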); conditions: recombinant 6PGD, NADPH absorbance 341 nm; at 10 µM; stronger effect = higher value
[10] = modulation of C. elegans fzo-1 (AID 1259413; call rule not given here;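 note: fzo-1 mutant C. elegans worms in liquid wells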); conditions: C. elegans fzo-1 modulator screen, mean read-out; stronger effect = higher value
[11] = differential killing of epithelial or mesenchymal cells, primary screen, imaging, PC-3E GFP, TEM4-18 mCherry, co-culture (AID 1345086;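 active = compounds killing one labelled cell type while sparing the other, by normalised counts and ratio limits, not self-fluorescent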;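 for all read-outs here: cells exposed to compound for 72 h before imaging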;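 for red/green cell ratio (normalised): normalised mesenchymal count divided by normalised epithelial count so high means epithelial killing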); conditions: imaging cell counts, at 1 µM; for red/green cell ratio (normalised): actives lie on both sides, counts scaled to control wells, 1 = unselective
[12] = survival rescue of mitochondrial mutant cells in low glucose, primary screen, MELAS cybrids, Rieske KO mouse fibroblasts, CellTiter-Glo (AID 1508586;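 active = mean z-score across replicates of 1.96 or higher in either the MELAS or the Rieske mutant cell line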;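 note: z relative to plate mean and SD of compound and empty wells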)
[13] = molecular target: NAD(+) hydrolase SARM1 (Homo sapiens) (UniProt Q6SZW1); experiment: SARM1 TIR NADase inhibitors, cell lysate, NAD-Glo luminescence (AID 1508614;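 active = compound whose remaining NAD level is above about 45 nM, limit read from the data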;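 note: higher remaining NAD means stronger inhibition of SARM1 NADase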); conditions: SAM-TIR HEK293T lysate NADase, at 1 µM, stronger effect = higher value
[14] = molecular target: Mitogen-activated protein kinase 7 (Homo sapiens) (UniProt Q13164); experiment: ERK5 transactivation activators in reporter cells, primary screen, cell-based, HTS (AID 1508626;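 active = luciferase signal above three times the same-plate solvent-only control wells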;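 note: luciferase driven by Gal4-ERK5 fusion binding five Gal4 sites before minimal TATA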); conditions: HeLa Gal4-ERK5 transactivation, 18 h, at 5 µM, stronger effect = higher value
F380Y = experiment: modulators of BK channel variants, profiling panel, selectivity assay, cell-based, U2OS BacMam, thallium flux, beta subunits (AID 1259406); conditions: at 30 µM;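 note: initial slope of Thallos dye fluorescence rise after thallium is added; log ratio against the mean of 0.3% DMSO vehicle wells on the same plate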
F380Y/beta1 = experiment: as above; conditions: at 30 µM
F380Y/beta2Delta = experiment: as above; conditions: at 30 µM
[15] = sensitizers of A549 cells to miR-34 induction, primary screen, imaging, A549 dox-inducible miR-34, nuclei and caspase counts (AID 1347080;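 active = compounds whose cell count with miR-34 switched on is under 0.7 times the count with it off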); conditions: A549 miR-34 inducible, Hoechst nuclei count, 48 h
[16] = measured here: epithelial PC-3E GFP cell survival
[17] = measured here: mesenchymal TEM4-18 mCherry cell survival
[18] = MELAS cybrid survival, CellTiter-Glo 48 h, stronger effect = higher value
[19] = Rieske KO mouse fibroblast survival, CellTiter-Glo 72 h
[20] = stronger effect = lower value, cell number ratio, induced over uninduced
[21] = measured here: relative caspase fold change +Dox/-Dox
[22] = measured here: total cells with miR-34 induction, stronger effect = lower value
[23] = measured here: total cells without miR-34 induction

Chain of NAD(+) hydrolase SARM1 (Homo sapiens) (Q6SZW1 whole entry, looked up, the tested form may be a part): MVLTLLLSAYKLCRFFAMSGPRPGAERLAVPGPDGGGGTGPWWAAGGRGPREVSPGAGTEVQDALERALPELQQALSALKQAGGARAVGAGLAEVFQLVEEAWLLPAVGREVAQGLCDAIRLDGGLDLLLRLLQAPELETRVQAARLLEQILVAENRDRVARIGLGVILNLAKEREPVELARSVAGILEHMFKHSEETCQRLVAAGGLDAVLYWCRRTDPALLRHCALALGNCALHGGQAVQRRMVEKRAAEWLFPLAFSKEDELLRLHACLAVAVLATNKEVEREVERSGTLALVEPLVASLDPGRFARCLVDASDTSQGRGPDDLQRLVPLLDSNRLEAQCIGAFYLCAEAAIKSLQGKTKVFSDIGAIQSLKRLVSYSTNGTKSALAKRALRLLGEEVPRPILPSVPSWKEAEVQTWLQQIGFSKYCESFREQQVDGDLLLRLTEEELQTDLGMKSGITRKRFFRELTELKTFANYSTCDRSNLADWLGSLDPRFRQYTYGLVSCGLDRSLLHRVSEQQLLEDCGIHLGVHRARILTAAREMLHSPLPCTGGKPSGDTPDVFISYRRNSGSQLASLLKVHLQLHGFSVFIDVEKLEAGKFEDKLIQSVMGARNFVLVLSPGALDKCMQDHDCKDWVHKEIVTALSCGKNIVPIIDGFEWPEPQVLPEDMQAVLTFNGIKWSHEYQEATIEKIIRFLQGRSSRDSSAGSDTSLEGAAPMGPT
Chain of 6-phosphogluconate dehydrogenase, decarboxylating (Homo sapiens) (P52209 whole entry, looked up): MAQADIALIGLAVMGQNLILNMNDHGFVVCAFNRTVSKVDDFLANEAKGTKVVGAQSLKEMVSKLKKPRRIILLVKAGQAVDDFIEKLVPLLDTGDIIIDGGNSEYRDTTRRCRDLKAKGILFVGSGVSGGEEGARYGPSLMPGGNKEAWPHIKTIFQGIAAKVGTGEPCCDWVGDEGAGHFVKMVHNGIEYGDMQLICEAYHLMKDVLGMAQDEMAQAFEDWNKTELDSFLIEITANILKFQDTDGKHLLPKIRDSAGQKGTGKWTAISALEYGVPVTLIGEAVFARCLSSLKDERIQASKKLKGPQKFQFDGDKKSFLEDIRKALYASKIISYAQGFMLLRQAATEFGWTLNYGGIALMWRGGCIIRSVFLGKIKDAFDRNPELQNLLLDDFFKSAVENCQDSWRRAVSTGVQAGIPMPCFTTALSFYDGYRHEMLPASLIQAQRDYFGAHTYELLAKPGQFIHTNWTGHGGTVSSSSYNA
Chain of Mitogen-activated protein kinase 7 (Homo sapiens) (Q13164 whole entry, looked up, the tested form may be a part): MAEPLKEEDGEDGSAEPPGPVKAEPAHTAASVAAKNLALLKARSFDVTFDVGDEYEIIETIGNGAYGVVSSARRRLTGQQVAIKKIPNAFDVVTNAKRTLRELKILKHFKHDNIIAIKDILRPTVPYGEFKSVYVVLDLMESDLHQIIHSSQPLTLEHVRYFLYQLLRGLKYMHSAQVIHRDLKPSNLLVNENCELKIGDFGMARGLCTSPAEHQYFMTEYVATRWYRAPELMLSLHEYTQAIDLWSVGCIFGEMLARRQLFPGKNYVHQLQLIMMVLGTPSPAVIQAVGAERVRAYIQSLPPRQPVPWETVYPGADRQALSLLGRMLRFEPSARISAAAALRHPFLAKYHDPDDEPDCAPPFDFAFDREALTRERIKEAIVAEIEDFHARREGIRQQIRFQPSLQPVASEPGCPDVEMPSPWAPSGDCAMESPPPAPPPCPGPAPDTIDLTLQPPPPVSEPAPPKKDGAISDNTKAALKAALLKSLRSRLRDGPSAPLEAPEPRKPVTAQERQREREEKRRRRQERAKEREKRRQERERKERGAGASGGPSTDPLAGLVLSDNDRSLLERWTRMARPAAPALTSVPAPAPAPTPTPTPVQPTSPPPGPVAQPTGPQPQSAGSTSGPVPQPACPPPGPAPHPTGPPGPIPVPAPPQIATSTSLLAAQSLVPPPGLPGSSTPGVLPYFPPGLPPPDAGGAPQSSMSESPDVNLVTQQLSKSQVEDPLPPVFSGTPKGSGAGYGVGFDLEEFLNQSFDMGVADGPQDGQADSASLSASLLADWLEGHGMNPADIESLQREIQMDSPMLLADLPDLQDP

CCCNCC(O)COc1ccccc1C(=O)CCc1ccccc1 (configuration not stated)
active: insulin secretion stimulation [2] 32.4% | log fold change Tl+ flux (F380Y) 0.197 | log fold change Tl+ flux (F380Y/beta2Delta) 0.0815
inactive: nuclear beta-catenin stimulation ([1]; at 10 µM) 0.3% | viability decrease [3] 7.9% | tube area decrease [4] 24.9% | GLP1 secretion stimulation [5] -2.7% | inhibition of viability [6] 32.5% | viability decrease (inhibition) [7] 41% | viability decrease (inhibition) [8] 10.6% | inhibition [9] -5.6% | mean signal [10] 272 | red/green cell ratio (normalised) [11] 1.04 | z-score [12, 18] -0.438 and -0.541 and -0.854 | remaining NAD [13] 10 nM | luciferase signal [14] 116 AU | log fold change Tl+ flux (F380Y/beta1) 0.0626
0.1%: nuclear beta-catenin stimulation ([1]; stimulation, at 2 µM)
-0.529 and -0.098 and 0.366: z-score [12, 19]
1.41: normalised cell number [11, 17]
1.35: normalised cell number [11, 16]

NS(=O)(=O)c1cc(C2(O)NC(=O)c3ccccc32)ccc1Cl (configuration not stated)
6.2%: nuclear beta-catenin stimulation ([1]; stimulation, at 2 µM)
1.92 and 1.71 and 1.64: fold change [15, 21]
11400 and 10400 and 12300: cell count [15, 23]
11100 and 8640 and 10800: cell count [15, 22]
inactive: nuclear beta-catenin stimulation ([1]; at 10 µM) 2.1% | insulin secretion stimulation [2] 0.8% | viability decrease [3] -12.6% | tube area decrease [4] 2.3% | GLP1 secretion stimulation [5] -2% | inhibition of viability [6] -5.17% | viability decrease (inhibition) [7] 16.8% | viability decrease (inhibition) [8] -4% | inhibition [9] 7.34% | mean signal [10] 251 | red/green cell ratio (normalised) [11] 1.08 | fold change [15, 20] 0.98 and 0.828 and 0.88 | z-score [12, 18] -0.366 | remaining NAD [13] 10 nM | luciferase signal [14] 36 AU | log fold change Tl+ flux (F380Y) -0.0172 | log fold change Tl+ flux (F380Y/beta1) -0.0295 | log fold change Tl+ flux (F380Y/beta2Delta) -0.039
1.3: normalised cell number [11, 17]
-0.339: z-score [12, 19]
1.2: normalised cell number [11, 16]

Cc1ccc(C)c(OCCCC(C)(C)C(=O)O)c1
0.636 and -0.228 and 0.576: z-score [12, 19]
1.03: normalised cell number [11, 17]
inactive: nuclear beta-catenin stimulation ([1]; at 10 µM) 1.3% | insulin secretion stimulation [2] -1% | viability decrease [3] 4.95% | tube area decrease [4] -9.2% | GLP1 secretion stimulation [5] 2.4% | inhibition of viability [6] -1.9% | viability decrease (inhibition) [7] 20.7% | viability decrease (inhibition) [8] 0.75% | inhibition [9] -2.35% | mean signal [10] 239 | red/green cell ratio (normalised) [11] 1.25 | z-score [12, 18] -0.269 and 0.233 and 0.482 | remaining NAD [13] 10 nM | luciferase signal [14] 128 AU | log fold change Tl+ flux (F380Y) 0.0531 | log fold change Tl+ flux (F380Y/beta1) 0.07 | log fold change Tl+ flux (F380Y/beta2Delta) 0.0499
1.2%: nuclear beta-catenin stimulation ([1]; stimulation, at 2 µM)
0.82: normalised cell number [11, 16]

CN(C)CCOC(c1ccc(Cl)cc1)c1ccccn1 (configuration not stated)
active: insulin secretion stimulation [2] 46.5%
0.3%: nuclear beta-catenin stimulation ([1]; stimulation, at 2 µM)
inactive: nuclear beta-catenin stimulation ([1]; at 10 µM) 0.9% | viability decrease [3] 8.6% | tube area decrease [4] 1.1% | GLP1 secretion stimulation [5] 6.8% | inhibition of viability [6] 2.7% | viability decrease (inhibition) [7] 6% | viability decrease (inhibition) [8] -7% | inhibition [9] 8.32% | mean signal [10] 244 | red/green cell ratio (normalised) [11] 1.11 | fold change [15, 20] 0.98 and 0.859 and 0.928 | z-score [12, 18] 0.0234 | remaining NAD [13] 10 nM | luciferase signal [14] 88 AU | log fold change Tl+ flux (F380Y) 0.0898 | log fold change Tl+ flux (F380Y/beta1) 0.0451 | log fold change Tl+ flux (F380Y/beta2Delta) 0.0734
1.31 and 1.4 and 2.86: fold change [15, 21]
1.14: normalised cell number [11, 16]
9460 and 9580 and 12300: cell count [15, 23]
9280 and 8230 and 11400: cell count [15, 22]
-1.05: z-score [12, 19]
1.26: normalised cell number [11, 17]
